Hits are enriched below; roughly 8% of the tested compounds scored in any of these assays.
HT1080 IDH1KD tx: qHTS for induction of synthetic lethality in tumor cells producing 2HG: qHTS for the HT-1080-IDH1KD cell line. HT-1080 IDH1 knockdown viability, ATP luminescence, 48 h. Potency, µM (top dose mostly 46.1 µM), for the others: top-dose activity, negative = toxicity, actives largely listed as cytotoxic. hit rate 2% among 360,000;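 also: 0% = DMSO wells and -100% = cell-free medium wells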
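After a 2 h attachment period, IDH1KD HT-1080 cells took pin-transferred compound for 48 h at 37 °C; ATP-based luminescence after 10 min room-temperature reagent incubation reported viability.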
HT1080-NT tox: qHTS for induction of synthetic lethality in tumor cells producing 2HG: qHTS for the HT-1080-NT fibrosarcoma cell line; hit rate 1.6% among 360,000; AID 686970, 2013; HT-1080-NT fibrosarcoma viability, CellTiter-Glo ATP luminescence, 48 h; Potency, µM (doses to about 46.1 µM), without a hit: at the top dose activity, negative = less viability, actives largely listed as cytotoxic;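 also: NT is the 2HG producing partner of a matched IDH1 knockdown line; 0% = DMSO-treated cells and -100% = media-only wells without cells; nearly all actives have a fitted effect of over 55% in size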
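Compounds were tested in concentration-response format on HT-1080-NT cells for 48 hours at 37 degrees C. Cell viability came from CellTiter-Glo luminescence; curves were classified by r2, response magnitude and activity.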
SW480 rereplic: A quantitative high throughput screen for small molecules that induce DNA re-replication in SW480 colon adenocarcinoma cells; SW480 DNA re-replication, Hoechst DNA content imaging, 48 h; Potency, µM (series often up to 46.1 µM), without a hit: at the highest dose re-replication activation, usual class: activators; hit rate 1.8% among 340,000; AID 624297, 2012; also: % of control where 0% means no effect; nearly all actives have a fitted effect of over 55% in size
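DNA re-replication was detected as more nuclei of elevated Hoechst intensity after 48 hr exposure to compound (23 nL pinned per well of 250 cells).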
KB-V1 cytotox: qHTS assay for MDR1-selective chemotherapeutics: Primary screen using the drug-selected MDR subline cells KB-V1. AID 1347076, 2019. Potency, µM (doses to about 46.1 µM), actives largely listed as cytotoxic. KB-V1 MDR cells viability, CellTiter-Glo, 72 h. hit rate 3.4% among 400,000; also: % is scaled to controls: 0 for no effect and ±100 for the full control effect; nearly all actives have a fitted effect of over 60% in size
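Drug-selected KB-V1 cells, grown in DMEM lacking phenol red with 10% FBS, receive compound titrations; after three days at 37 degrees C, surviving cell ATP is quantified by CellTiter-Glo luminescence and responses normalized and curve-fitted.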
KB-3-1 cytotox: qHTS assay for MDR1-selective chemotherapeutics: Primary screen using the parental adenocarcinoma cell KB-3-1. Potency, µM (titrated, usually from 46.1 µM), hits mostly cytotoxic. AID 1347075, 2019. hit rate 1.4% among 400,000. KB-3-1 viability, CellTiter-Glo ATP luminescence, 72 h; also: % is scaled to controls: 0 for no effect and ±100 for the full control effect; nearly all actives have a fitted effect of over 60% in size
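Luminescent ATP read-out (CellTiter-Glo) measures survival of drug-naive KB-3-1 cells after 72 h compound exposure at 37 °C. Titration series was screened from lowest to highest concentration, with DMSO vehicle plates as background controls.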
MCF10A rereplic: A quantitative high throughput screen for small molecules that induce DNA re-replication in MCF 10a normal breast cells | Potency, µM (doses to about 46.1 µM), inactives show top-dose activity, positive = re-replication, hits mostly activators | hit rate 2.9% among 350,000 | MCF 10A DNA re-replication, Hoechst nuclear intensity, 48 h | AID 624296, 2012; also: % of control where 0% means no effect; nearly all actives have a fitted effect of over 50% in size
Active calls of the source: *; i = inactive; u = inconclusive; x = not tested or not shown; [ ] = remark or other dose. Calls follow the shape of the dose curve; as a rule, active = well fitted curve in the direction sought with a large enough effect; inconclusive = small, poorly fitted or top-dose-only effect, or another doubt; inactive = no such curve, though single readings can be large; an effect the other way counts as inactive or inconclusive. Potency is read from the fitted curve at half-maximal effect.

SMILES	HT1080 IDH1KD tx	HT1080-NT tox	SW480 rereplic	KB-V1 cytotox	KB-3-1 cytotox	MCF10A rereplic
Cc1ccc2nc(N3CCN(C(=O)c4ccccc4F)CC3)c(C#N)cc2c1	3%	11%	26%	i	i	12µM*
O=C1CSC(=S)N1Cc1cccnc1	u	u	25%	2.9µM*	4.6µM*	3.3µM*
Cc1nn(C(=O)c2cccc(F)c2)c(C)c1S(=O)(=O)N1CCCCCC1	x	x	x	i	i	x
Cc1[nH]c2ccccc2c1C(=O)CCl	u	u	13µM*	u	i	10µM*
CCC(C)c1ccccc1NC(=O)COC(=O)c1ccc2[nH]c3c(c2c1)CCCC3 (centres undefined)	u	-30%	u	21µM*	u	8.2µM*
Cc1cc(Cl)ccc1NC(=O)CN1C(=O)CSc2ccc(S(=O)(=O)N(C)C)cc21	x	x	x	i	i	x
N#CC1CC(c2ccccc2)Nc2cc(Cl)ccc2N1 (centres undefined)	u	u	13µM*	i	u	u
COc1ccccc1NS(=O)(=O)c1cc(NC(=O)c2ccc(Cl)nc2)ccc1N1CCCC1	-4%	-2%	8%	4.1µM*	i	11%
Cc1cc(-c2nnc(SCC(=O)N3C(C)CCCC3C)o2)no1 (centres undefined)	10%	9%	6.5µM*	i	i	u
CC(=O)C1=C(C)NC(SCC(=O)c2ccc(F)cc2)=C(C#N)C1CC(C)C (centres undefined)	7%	0%	u	u	i	18µM*
O=C(CCN1CCOCC1)c1ccccc1	u	u	199%	i	i	2.6µM*
COc1ccc(-c2csc(Cc3nnc(N4CCOCC4)n3-c3ccccc3)n2)cc1OC	u	6%[9.24 µM]	3%	i	i	13%
OC(CN1CCN(Cc2ccccc2)CC1)Cn1c2ccccc2c2ccccc21 (centres undefined)	u	u	x	23µM*	u	u
CCOC(=O)c1c(C)oc2nc(C)nc(Nc3cc(C)ccc3OC)c12	x	x	x	u	i	x
C=CCNC(=S)NNC(=O)c1ccc(Br)cc1	4%	11%	-8%	12µM*	15µM*	-2%
CC(Oc1ccccc1)C(=O)N1CCc2ccccc2C1 (centres undefined)	9%	u	-64%	i	i	9%
Cc1ccc(S(=O)(=O)c2cn(CC(=O)Nc3ccc(F)cc3)c3cc4c(cc3c2=O)OCO4)cc1	x	x	x	i	i	x
CCN(C1CCCCC1)S(=O)(=O)c1ccc(S(=O)(=O)N(CC(=O)Nc2ccccc2)C2CC2)cc1	-10%	-2%	1%	6.5µM*	i	11%
CC(CNC(=O)c1cc2ccccn2n1)c1ccccc1 (centres undefined)	x	x	x	i	i	x
CC(C)C[C@@H](NC(=O)[C@H](Cc1ccccc1)NC(=O)c1cnccn1)B(O)O	x	x	0.003µM*	x	x	u
COCC1CCCCN1C(=O)CCCn1nnnc1CN1CCC(C)CC1 (centres undefined)	-8%	-8%	-8%	x	x	2%
O=C(NNC(=O)c1cccc(Cl)c1)NNC(=O)c1cccc(Cl)c1	u	-2%	28%	i	i	-1%
CCOc1ccc(CC2c3cc(OCC)c(OCC)cc3CCN2C(=O)c2cc(OC)c(OC)c(OC)c2)cc1OCC (centres undefined)	5%	-5%	9%	u	i	u
Cc1ccc(CNc2ncccc2-c2nc3cc(Cl)ccc3o2)cc1	-7%	u	-1%	u	i	u
O=C(Nc1cccc(Cl)c1)c1ccc2nc(Cc3ccccc3)oc2c1	x	x	x	u	15µM*	x
SMILES	HT1080 IDH1KD tx	HT1080-NT tox	SW480 rereplic	KB-V1 cytotox	KB-3-1 cytotox	MCF10A rereplic
Cc1ccc(NC(=O)CCNC(=O)c2ccc(Br)cc2)cc1S(=O)(=O)N1CCCCCC1	-7%	-8%	-7%	21µM*	u	u
O=C(Nc1ccc(F)cc1F)c1cc(S(=O)(=O)N2CCCCC2)c[nH]1	x	x	x	u	18µM*	x
COc1ccc([C@H]2CC(=O)C=C(c3cc(C)ccc3OC)C2)cc1	u	u	16µM*	5.8µM*	21µM*	u
COc1ccccc1C(C[N+](=O)[O-])c1c[nH]c2ccccc12 (centres undefined)	u	15µM*	u	u	u	u
O=C(/C=C/c1ccccn1)c1cc(Cl)cc(Cl)c1O	u	16µM*	16µM*	u	u	21µM*
Cn1ccc2cc(S(=O)(=O)N3CCN(C(=O)Nc4ccccc4F)CC3)ccc21	x	x	x	i	i	x
O=C(CC1(O)C(=O)N(CCc2ccccc2)c2ccccc21)c1ccccn1 (centres undefined)	25%	15%	6%	i	i	-6%
O=C(CN1C(=O)C2(SCC(=O)N2c2cccc(F)c2)c2ccccc21)NCc1ccccc1Cl (centres undefined)	x	x	x	6.5µM*	i	x
Cc1cccc(N(Cc2ccccc2)C(=O)CCl)c1	1.3µM*	1.5µM*	21%	u	i	u
CN(C)c1cccc2c1C(=O)c1ccccc1C2=O	-24%	-27%	-17%	u	i	-2%
COc1cc(CNc2ccc(N3CCN(C(C)=O)CC3)cc2)ccc1OCc1ccc(F)cc1	u	23µM*	1%	i	i	10µM*
CCN(CC)CCNC(=O)c1ccc(-c2nc(CN3CCc4ccccc43)c(C)o2)cc1	x	x	x	u	i	x
COc1cccc(C(=O)Nc2ccccc2)c1	-3%	6%	-1%	i	i	-2%
C(#Cc1ccc(C#CCN2CCOCC2)cc1)CN1CCOCC1	2%	-5%	8%	18µM*	i	3%
CCNC(=O)c1c(NC(=O)c2cc(-c3cc(C)cc(C)c3O)n[nH]2)sc2c1CCCC2	8%	-1%	-4%	i	i	6.5µM*

Screening results: PubChem BioAssay, National Center for Advancing Translational Sciences (NCATS)
